{"source": "PubChem BioAssay (Tox21)", "note": "Active and inactive are the calls of the source. The call rests on the fitted dose curve. On the % scale 0 is the no-effect control and ±100 the full control effect; potency means the concentration at half of the fitted maximal effect.", "data": [{"molecular_target": "Gonadotropin-releasing hormone receptor (Homo sapiens) (UniProt P30968)", "sequence (P30968 whole entry, looked up)": "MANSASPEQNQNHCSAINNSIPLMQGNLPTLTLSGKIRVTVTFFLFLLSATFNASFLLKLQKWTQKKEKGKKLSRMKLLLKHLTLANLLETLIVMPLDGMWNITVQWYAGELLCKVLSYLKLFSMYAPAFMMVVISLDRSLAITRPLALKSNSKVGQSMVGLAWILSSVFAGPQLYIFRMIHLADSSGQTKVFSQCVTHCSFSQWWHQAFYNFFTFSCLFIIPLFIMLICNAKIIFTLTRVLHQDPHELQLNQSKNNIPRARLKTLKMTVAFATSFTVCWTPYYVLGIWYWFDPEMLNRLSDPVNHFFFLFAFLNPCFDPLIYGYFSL", "assay": "Human gonadotropin-releasing hormone receptor (GnRHR) small molecule agonists, calcium flux assay in GnRHR-HEK293 cells (AID 1920063); further: nearly all actives have a fitted effect of over 35% in size", "details": "calcium flux fluorescence, agonist mode; series mostly up to 57.6 µM; activity change: at the top concentration", "text": "National Center for Advancing Translational Sciences [NCATS]\nDivision of Preclinical Innovation [DPI]\nU.S. Environmental Protection Agency [EPA]\nNational Institutes of Environmental Health Sciences [NIEHS]\nNational Toxicology Program [NTP]\nU.S. Food and Drug Administration [FDA]\nGonadotropin-releasing hormone receptor (GnRHR) is a G-protein-coupled receptor (GPCR) and acts (through phospholipase C) to increase intracellular inositol trisphosphate and then release intracellular calcium stores. Cell-based GnRHR-Hek293 calcium influx assay is using HEK293 cells that have been genetically engineered to express the human GnRHR, which activity can be measured by calcium signaling. A compound/drug can activate (agonist) GnRHR that can be monitored by levels of intracellular calcium.\nGnRHR-HEK293 cells developed by Codex Corp contain human GnRHR reporter gene, which was stably integrated into HEK 293 cells. The compound activation can be detected by fluorescence intensity via calcium flux assay. This cell line has been used to screen the Tox21 10K compound library to identify GnRHR agonists.\nGnRHR-Hek293 cells were dispensed at 1500cells/4uL/well in 1536-well black wall/clear bottom plates using a multidrop dispenser. After the assay plates were incubated at a 37 C/5% CO2 incubator for 18 hours, 4 uL of Calcium Dye Solution was added to each well. The plates were incubated at 37 C for 1 hour. For agonist mode, 23 nL of compounds dissolved in DMSO, positive controls or DMSO only was transferred to the assay plate by a pin tool station. The fluorescence intensity in the plates was measured using FDSS 7000EX kinetic plate reader with a filter set of Ex/Em=480/540 for 3 min at 1 sec intervals. Each test compound was measured at 15 concentrations and in triplicates.", "values": [{"compound": "COc1ccc(CN2CCNCC2)c(OC)c1OC", "activity change": "0.0419% [at 26.4 µM, stronger effect = higher value] (inactive)"}, {"compound": "Clc1c(Cl)c(Cl)c(Cl)c(Cl)c1Cl", "activity change": "-0.0134% [at 5.22 µM, stronger effect = higher value] (inactive)"}, {"compound": "Cc1nc(N)nc(N)n1", "activity change": "1.09% (inactive)"}, {"compound": "Oc1ccc2[nH]cc(CCCCN3CC=C(c4ccccc4)CC3)c2c1", "activity change": "11.4% [at 26.4 µM, stronger effect = higher value] (inactive)"}, {"compound": "CC[C@H]1C[C@@H]2C[C@H]3c4[nH]c5ccc(OC)cc5c4CCN(C2)[C@@H]13", "activity change": "1.17% (inactive)"}, {"compound": "C=C(Cl)CSC(=S)N(CC)CC", "activity change": "-1.77% (inactive)"}, {"compound": "C=CCC1([C@H](C)CCC)C(=O)NC(=O)NC1=O", "activity change": "0.517% (inactive)"}, {"compound": "CC(C)(C)N(NC(=O)c1ccc(Cl)cc1)C(=O)c1ccccc1", "activity change": "1.03% (inactive)"}, {"compound": "O=C1c2ccccc2C(=O)c2ccccc21", "activity change": "-0.0358% [at 11.8 µM, stronger effect = higher value] (inactive)"}, {"compound": "CCCCCCCCCCCCCCCCCCn1cc[n+](C)c1", "activity change": "0.365% (inactive)"}, {"compound": "Cc1ccccc1C(=O)Nc1cccc(OC(C)C)c1", "activity change": "-0.788% (inactive)"}, {"compound": "CNC(=O)Oc1ccc(N(C)C)c(C)c1", "activity change": "-0.566% (inactive)"}, {"compound": "CC(=O)[C@H]1CC[C@H]2[C@@H]3CC[C@H]4C[C@H](O)CC[C@]4(C)[C@H]3C(=O)C[C@]12C", "activity change": "6.53% [at 26.4 µM, stronger effect = higher value] (inactive)"}, {"compound": "OCCBr", "activity change": "-0.875% (inactive)"}, {"compound": "[Hg+2].[I-].[I-]", "Potency": "43.6 µM (active)"}, {"compound": "O=C(N[C@H]1N=C(c2ccccc2F)c2cccc3c2N(CC3)C1=O)c1cc2ccccc2[nH]1", "activity change": "-1.61% [at 26.4 µM, stronger effect = higher value] (inactive)"}, {"compound": "CON(C)C(=O)Nc1ccc(Br)c(Cl)c1", "activity change": "0.25% (inactive)"}, {"compound": "C=CCC1(C(C)CC)C(=O)NC(=O)NC1=O", "note": "(stereo not given)", "activity change": "-0.0668% [at 26.4 µM, stronger effect = higher value] (inactive)"}, {"compound": "CCNc1nc(Cl)nc(NC(C)(C)C)n1", "activity change": "2.83% (inactive)"}, {"compound": "CCOP(=S)(OCC)Oc1ccc(S(C)=O)cc1", "note": "(stereo not given)", "activity change": "-1.03% (inactive)"}, {"compound": "CCNC(=O)NC(=O)/C(C#N)=N/OC", "activity change": "-1.01% (inactive)"}, {"compound": "CO/N=C(\\C(=O)OC)c1ccccc1CO/N=C(\\C)c1cccc(C(F)(F)F)c1", "activity change": "0.0691% (inactive)"}, {"compound": "CC1(C)C(/C=C(\\Cl)C(F)(F)F)C1C(=O)OC(C#N)c1cccc(Oc2ccccc2)c1", "note": "(stereo not given)", "activity change": "1.73% (inactive)"}, {"compound": "CCCCP(CCCC)CCCC", "activity change": "2% (inactive)"}, {"compound": "C[N+]1(CCC(C(N)=O)(c2ccccc2)c2ccccc2)CCCCC1", "activity change": "0.969% [at 26.4 µM, stronger effect = higher value] (inactive)"}, {"compound": "CC(C)(c1ccc(O)c(-c2ccccc2)c1)c1ccc(O)c(-c2ccccc2)c1", "activity change": "1.39% (inactive)"}, {"compound": "CCOCn1c(-c2ccc(Cl)cc2)c(C#N)c(Br)c1C(F)(F)F", "activity change": "11% (inactive)"}, {"compound": "ClC(Cl)=C(Cl)Cl", "activity change": "1.42% (inactive)"}, {"compound": "CCN(C(C)=O)c1cccc(-c2ccnc3c(C#N)cnn23)c1", "activity change": "4.24% [at 26.4 µM, stronger effect = higher value] (inactive)"}, {"compound": "CC(C)CC(C)Nc1ccc(Nc2ccccc2)cc1", "note": "(stereo not given)", "activity change": "-2.71% (inactive)"}, {"compound": "COP(=S)(OC)Oc1c(Cl)cc(C)cc1Cl", "activity change": "-0.563% (inactive)"}, {"compound": "CCCCOC(=O)c1ccccc1N", "activity change": "-1.7% (inactive)"}, {"compound": "c1cc(OCC2CO2)ccc1Cc1ccc(OCC2CO2)cc1", "note": "(stereo not given)", "Potency": "inactive"}, {"compound": "O=C(CCCN1CCC2(CC1)C(=O)NCN2c1ccccc1)c1ccc(F)cc1", "Potency": "6.01 µM (active)"}, {"compound": "CCSCc1ccccc1OC(=O)NC", "activity change": "-1.93% (inactive)"}, {"compound": "CCCCCCCCCC(=O)O[C@H]1CC[C@H]2[C@@H]3CCC4=CC(=O)CC[C@@H]4[C@H]3CC[C@]12C", "activity change": "-0.946% [at 26.4 µM, stronger effect = higher value] (inactive)"}, {"compound": "COC(=O)N(C(=O)N1CO[C@@]2(C(=O)OC)Cc3cc(Cl)ccc3C2=N1)c1ccc(OC(F)(F)F)cc1", "activity change": "-0.0151% (inactive)"}, {"compound": "CCOP(=S)(Oc1cnc(C(C)(C)C)nc1)OC(C)C", "note": "(stereo not given)", "activity change": "4.57% (inactive)"}, {"compound": "Nc1ccc([N+](=O)[O-])cc1Cl", "activity change": "-1.32% (inactive)"}, {"compound": "c1coc(-c2nc3ccccc3[nH]2)c1", "activity change": "-0.108% (inactive)"}]}]}
